From PubChem BioAssay AID1159580 (chemical genetic matrix, 2015)
About 2,000 (36%) of roughly 5,500 compounds were called active. Not shown: some 18% with an inconclusive outcome. No stated cut-off is given here; in the data, active means normalized growth mostly below about 0.91 (no sharp cut-off); inconclusive means no clear call, values can overlap the other calls; inactive means mostly above about 0.92. This is one part of the list.

Test: chemical genetic growth profiling, strain panel (AID 1159580);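 further: tested at 20 µM; growth read once vehicle control cultures reached saturation at 30 °C; 1 = growth at the plate median or of vehicle wells; lower values mean less growth of the strain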
Conditions: growth OD

Measured: normalized growth

CNC(=O)Oc1cccc2c1OC(C)(C)O2
inactive: S. cerevisiae deletion strains, locus YJR043C, strain POL32, hits give low values 1.01 | S. cerevisiae deletion strains, locus YJR075W, strain HOC1, hits give low values 1.01 | S. cerevisiae deletion strains, locus YKL009W, strain mrt4, hits give low values 1.02 | S. cerevisiae deletion strains, locus YKL068W, hits give low values 1 | S. cerevisiae deletion strains, locus YKL085W, strain MDH1 (second series), hits give low values 1 | S. cerevisiae deletion strains, locus YKL085W, strain MDH1, hits give low values 1 | S. cerevisiae deletion strains, locus YKL160W, strain elf1, hits give low values 0.994 | S. cerevisiae deletion strains, locus YKL190W, strain CNB1, hits give low values 1.02 | S. cerevisiae deletion strains, locus YKR001C, strain vps1, hits give low values 1.01 | S. cerevisiae deletion strains, locus YKR026C, strain gcn3, hits give low values 1 | S. cerevisiae deletion strains, locus YKR091W, strain srl3, hits give low values 1 | S. cerevisiae deletion strains, locus YLL001W, strain dnm1, hits give low values 0.992 | S. cerevisiae deletion strains, locus YLL026W, hits give low values 0.998 | S. cerevisiae deletion strains, locus YLL041C, strain sdh2, hits give low values 0.999 | S. cerevisiae deletion strains, locus YLR027C, strain aat2, hits give low values 0.99 | S. cerevisiae deletion strains, locus YLR039C, strain RIC1, hits give low values 1.1 | S. cerevisiae deletion strains, locus YLR058C, strain SHM2, hits give low values 1.02 | S. cerevisiae deletion strains, locus YLR102C, strain apc9, hits give low values 0.991 | S. cerevisiae deletion strains, locus YLR221C, strain rsa3, hits give low values 1 | S. cerevisiae deletion strains, locus YLR258W, strain gsy2, hits give low values 1 | S. cerevisiae deletion strains, locus YLR262C, strain YPT6 (second series), hits give low values 1.03 | S. cerevisiae deletion strains, locus YLR262C, strain YPT6, hits give low values 1.14 | S. cerevisiae deletion strains, locus YLR268W, strain sec22, hits give low values 0.998 | S. cerevisiae deletion strains, locus YLR320W, strain mms22, hits give low values 0.986 | S. cerevisiae deletion strains, locus YLR330W, strain CHS5, hits give low values 1.02 | S. cerevisiae deletion strains, locus YLR342W, strain FKS1 (second series), hits give low values 0.991 | S. cerevisiae deletion strains, locus YLR342W, strain FKS1, hits give low values 0.997 | S. cerevisiae deletion strains, locus YLR357W, strain rsc2, hits give low values 1.05 | S. cerevisiae deletion strains, locus YLR370C, strain arc18, hits give low values 1.01 | S. cerevisiae deletion strains, locus YLR371W, strain rom2, hits give low values 0.989 | S. cerevisiae deletion strains, locus YLR384C, strain iki3, hits give low values 1.01 | S. cerevisiae deletion strains, locus YLR418C, strain cdc73, hits give low values 0.9 | S. cerevisiae deletion strains, locus YML016C, strain PPZ1, hits give low values 1.02 | S. cerevisiae deletion strains, locus YML032C, strain rad52, hits give low values 0.992 | S. cerevisiae deletion strains, locus YML120C, strain ndi1, hits give low values 1.01 | S. cerevisiae deletion strains, locus YML124C, strain tub3, hits give low values 0.998 | S. cerevisiae deletion strains, locus YMR058W, strain fet3, hits give low values 0.999 | S. cerevisiae deletion strains, locus YMR078C, strain ctf18, hits give low values 0.99 | S. cerevisiae deletion strains, locus YMR125W, strain sto1, hits give low values 1 | S. cerevisiae deletion strains, locus YMR129W, hits give low values 0.996 | S. cerevisiae deletion strains, locus YMR205C, strain PFK2, hits give low values 0.976 | S. cerevisiae deletion strains, locus YMR223W, strain ubp8, hits give low values 0.985 | S. cerevisiae deletion strains, locus YMR231W, strain pep5, hits give low values 0.995 | S. cerevisiae deletion strains, locus YMR263W, strain SAP30, hits give low values 1.02 | S. cerevisiae deletion strains, locus YMR307W, strain GAS1, hits give low values 1.05 | S. cerevisiae deletion strains, locus YNL067W, strain RPL9B, hits give low values 1.02 | S. cerevisiae deletion strains, locus YNL071W, strain lat1, hits give low values 1 | S. cerevisiae deletion strains, locus YNL128W, strain TEP1, hits give low values 1.03 | S. cerevisiae deletion strains, locus YNL153C, strain GIM3, hits give low values 1.01 | S. cerevisiae deletion strains, locus YNL209W, strain ssb2, hits give low values 0.996 | S. cerevisiae deletion strains, locus YNL233W, strain BNI4, hits give low values 1.02 | S. cerevisiae deletion strains, locus YNL248C, strain rpa49, hits give low values 0.991 | S. cerevisiae deletion strains, locus YNL250W, strain rad50, hits give low values 0.997 | S. cerevisiae deletion strains, locus YNL271C, strain bni1, hits give low values 1 | S. cerevisiae deletion strains, locus YNL298W, strain CLA4, hits give low values 0.998 | S. cerevisiae deletion strains, locus YNL307C, strain MCK1, hits give low values 0.984 | S. cerevisiae deletion strains, locus YNL322C, strain KRE1 (second series), hits give low values 0.999 | S. cerevisiae deletion strains, locus YNL322C, strain KRE1, hits give low values 1.02 | S. cerevisiae deletion strains, locus YNR049C, strain mso1, hits give low values 1 | S. cerevisiae deletion strains, locus YNR052C, strain pop2, hits give low values 0.996 | S. cerevisiae deletion strains, locus YOL006C, strain TOP1, hits give low values 1.02 | S. cerevisiae deletion strains, locus YOL012C, strain htz1 1.24 | S. cerevisiae deletion strains, locus YOL147C, strain pex11, hits give low values 0.993 | S. cerevisiae deletion strains, locus YOR001W, strain rrp6, hits give low values 0.981 | S. cerevisiae deletion strains, locus YOR061W, strain CKA2, hits give low values 1.02 | S. cerevisiae deletion strains, locus YOR069W, strain VPS5, hits give low values 1.01 | S. cerevisiae deletion strains, locus YOR070C, strain gyp1, hits give low values 0.991 | S. cerevisiae deletion strains, locus YOR080W, strain dia2, hits give low values 1 | S. cerevisiae deletion strains, locus YOR083W, strain WHI5, hits give low values 1 | S. cerevisiae deletion strains, locus YOR106W, strain vam3, hits give low values 0.987 | S. cerevisiae deletion strains, locus YOR136W, strain idh2, hits give low values 0.983 | S. cerevisiae deletion strains, locus YOR144C, strain elg1, hits give low values 0.999 | S. cerevisiae deletion strains, locus YOR184W, strain ser1, hits give low values 1.01 | S. cerevisiae deletion strains, locus YOR265W, strain rbl2, hits give low values 1.01 | S. cerevisiae deletion strains, locus YOR270C, strain vph1, hits give low values 0.953 | S. cerevisiae deletion strains, locus YOR290C, strain snf2, hits give low values 0.959 | S. cerevisiae deletion strains, locus YOR316C, strain cot1, hits give low values 0.995 | S. cerevisiae deletion strains, locus YPL051W, strain arl3, hits give low values 0.997 | S. cerevisiae deletion strains, locus YPL055C, strain LGE1, hits give low values 1.03 | S. cerevisiae deletion strains, locus YPL078C, strain atp4, hits give low values 0.988 | S. cerevisiae deletion strains, locus YPL106C, strain sse1, hits give low values 1.08 | S. cerevisiae deletion strains, locus YPL240C, strain hsp82, hits give low values 1 | S. cerevisiae deletion strains, locus YPL241C, strain CIN2, hits give low values 1.02 | S. cerevisiae deletion strains, locus YPR119W, strain clb2, hits give low values 0.993 | S. cerevisiae deletion strains, locus YPR141C, strain kar3, hits give low values 0.993 | S. cerevisiae deletion strains, locus YPR163C, strain tif3, hits give low values 0.988 | S. cerevisiae deletion strains, locus YPR167C, strain met16, hits give low values 0.993 | S. cerevisiae deletion strains, strain wtn01, hits give low values 0.99 | S. cerevisiae strains, strain wild type, hits give low values 1.01
